# An excerpt weighted towards active compounds, which were near 27% of everything screened.
# CYP2C9 activ – CYP2C9 (human) activation; P11712; recombinant CYP2C9, luciferin-H conversion, luminescence; hits give high values; factor 1 = untreated enzyme, 0 = blocked; activation factor at 5 µM; 96,000 tested, 1.4% active; AID 1024;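 active = activation factor of 2 or more for CYP2C9 at a 5 µM dose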;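 also: 0 = sulfaphenazole-blocked wells and 1 = vehicle-only wells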
# Target sequence (P11712 whole entry, looked up): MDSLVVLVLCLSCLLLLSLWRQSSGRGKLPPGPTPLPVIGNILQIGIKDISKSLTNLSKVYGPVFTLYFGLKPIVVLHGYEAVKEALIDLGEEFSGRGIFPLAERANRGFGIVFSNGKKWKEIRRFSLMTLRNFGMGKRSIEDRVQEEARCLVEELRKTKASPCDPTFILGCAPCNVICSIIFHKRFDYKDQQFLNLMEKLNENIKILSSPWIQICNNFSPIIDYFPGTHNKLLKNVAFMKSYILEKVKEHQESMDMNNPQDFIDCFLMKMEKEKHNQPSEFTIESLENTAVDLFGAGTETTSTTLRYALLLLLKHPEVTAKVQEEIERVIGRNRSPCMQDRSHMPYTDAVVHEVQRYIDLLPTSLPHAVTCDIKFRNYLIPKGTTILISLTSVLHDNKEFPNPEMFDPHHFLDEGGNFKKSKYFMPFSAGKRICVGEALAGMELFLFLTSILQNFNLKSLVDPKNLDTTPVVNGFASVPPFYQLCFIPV
# Cav3 T inh – blocks human Cav3.2 T-type calcium channel. 100,000 tested, 4% active. O95180. B-score at 10 µM. Cav3.2-expressing cells, Fluo-4 calcium fluorescence FDSS; hits give low values. AID 449739;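 active = single-dose well whose peak fluorescence ratio is a statistical outlier from its plate by either plate-standardised score or position-corrected B-score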
# CYP2C9 inhib – inhibitors of human CYP2C9. 96,000 tested, 20% active. inhibition, % at 5 µM. CYP2C9 Supersomes, luciferin-H conversion, luminescence. AID 777. P11712;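 active = blocking of liver enzyme CYP2C9 beyond about 50% at 5 µM, limit read from the data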
# CYP2C19 activ – activators of human cytochrome P450 2C19 | P33261 | recombinant CYP2C19, luciferin-H EGE luminescence; hits give high values; 0 = fully inhibited enzyme, 1 = untreated enzyme | activation factor at 5 µM | 96,000 tested, under 10 active | AID 1025;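 active = activation factor of at least 2 at 5 µM in the primary screen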;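 also: 0 = wells with 2.5 mM tranylcypromine and 1 = vehicle-only wells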
# CYP2C19 inhib – inhibitors of human CYP2C19. P33261. CYP2C19 Supersomes, luciferin-H EGE luminescence, 30 min. inhibition, % at 5 µM. 96,000 tested, 21% active;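 active = CYP2C19 inhibition above a set limit at 5 µM in the primary screen, cut at about 50% in these data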;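 also: plate controls were negative control wells for no effect and 2.5 mM tranylcypromine positive control for full effect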
# The depositor's hits bear a star; nt = no result given.
SMILES,CYP2C9 activ,Cav3 T inh,CYP2C9 inhib,CYP2C19 activ,CYP2C19 inhib
COCCn1c(SCC(=O)N2CCCc3ccccc32)nnc1-c1ccco1,1.1,0.5,-6,0.5,48
CCOC(=O)c1[nH]c2ccccc2c1N=CN(CC)CC,1,0.41,5,1,1
CC(C)=CC/C=C1\CCC(C(=O)O)C(C(=O)O)C1 (stereo not drawn),0.9,0.91,7,1.1,-13
COc1cc(S(=O)(=O)NCC2CCCO2)c(OC)cc1Cl (stereo not drawn),1,0.57,2,0.3,66*
CCn1c(=O)c2c(nc(SCC(=O)NCC3CCCO3)n2C)n(C)c1=O (stereo not drawn),1.1,-2.5,-12,1,-4
O=S(=O)(Cc1cc(Cl)nc(-c2ccccc2)n1)c1ccccc1,1.4,-1.2,-38,0.1,92*
CCOC(=O)c1oc2ccc(Br)cc2c1NC(=O)CN1CCN(C)CC1,1,1.9,2,1,5
O=C(CSc1nnc(-c2ccccc2Br)o1)N1CCc2ccccc2C1,1.1,-1.3,-12,0.7,32
Fc1ccc(C(c2nnnn2CCc2ccccc2)N2CCCc3ccccc32)cc1 (stereo not drawn),0.6,-7.9*,36,0.7,26
N#Cc1ccc2ccn(CC(=O)NCc3ccccc3)c2c1,0.4,-1.8,59*,0.1,87*
COc1ccc(S(=O)(=O)Nc2ccc(NC(C)=O)cc2)cc1,0.1,-1.9,90*,0,97*
COC(=O)c1sc2ncn(-n3c(C)ccc3C)c(=O)c2c1C,0.9,nt,14,0.9,13
Cn1cc(CC(=O)Nc2cccc(C#N)c2)c2ccccc21,3.1*,-4.2*,-212,0.5,48
CC(=O)Nc1ccc(S(=O)(=O)Oc2ccc(N3C(=O)C4CCCCC4C3=O)cc2)cc1 (stereo not drawn),0.5,0.74,47,0.7,26
COc1ccccc1NS(=O)(=O)c1ccc(Cl)cc1,0.7,-0.078,30,0,99*
CCN1C(=O)C2(C(C#N)=C(N)Oc3c2c(C)nn3-c2ccccc2)c2ccccc21 (stereo not drawn),0.2,-1.3,79*,0.4,61*
Cc1c(C(=O)OCc2ccccc2)nnn1-c1nonc1N,0.6,-0.016,38,0,99*
CC(CN1CCCCC1)OC(=O)c1cc2ccccc2o1 (stereo not drawn),1.1,0.00019,-10,1.1,-6
Cc1cc(C)cc(NC(=O)OCCN2CCN(Cc3ccccc3)CCC2=O)c1,nt,-0.86,nt,nt,nt
Cn1c(=O)c2c(nc(OCc3ccccc3)n2C)n(C)c1=O,1,-0.15,-2,1,-3
CCOC(=O)c1ccc(NC(=O)CN(c2ccc(C)cc2)S(=O)(=O)c2c(C)n[nH]c2C)cc1,0.2,nt,76*,0.8,19
COC(=O)C1=C(C(=O)OC)[C@@H]2Nc3ccccc3[C@@]23C[C@@H](C(=O)OC)N(C(=O)COCc2ccccc2)C3=N1,nt,-2.4,nt,nt,nt
OC(c1ccccc1)(c1ccc(F)cc1)C(c1ccccc1)N1CCOCC1 (stereo not drawn),1,-2.8*,4,0.3,69*
Cc1cccc(OCC(=O)Nc2ccc(S(=O)(=O)N3CCCC3)cc2)c1,0.5,nt,47,0.8,21
CC(=O)N1CCc2cc(S(=O)(=O)CCC(=O)Nc3ccc4c(c3)OCCO4)ccc21,1,0.068,4,0.9,12
SMILES,CYP2C9 activ,Cav3 T inh,CYP2C9 inhib,CYP2C19 activ,CYP2C19 inhib
Cc1cccc(C)c1-n1c(SCC(=O)NCc2ccco2)nc2ccccc2c1=O,0.7,-0.38,32,0.6,44
O=C(NCc1n[nH]c(=S)n1-c1cccc(Cl)c1)c1ccc(S(=O)(=O)N2CCCC2)cc1,0.4,-0.054,61*,0.6,42
Cc1cccc(C)c1NC(=O)C1CCCN(CCCc2ccccc2)C1 (stereo not drawn),1.1,0.17,-8,0.9,15
Cc1cccc(-c2nc(CS(=O)CC(=O)NCc3cccs3)c(C)o2)c1 (stereo not drawn),0.4,-0.37,60*,0.6,37
COc1ccccc1CNC(=O)c1ccc(CNc2c(N3CCCC3)c(=O)c2=O)cc1,1,0.79,-5,1,-1
CC(=O)Nc1ccc(S(=O)(=O)N2CCC(c3nc4ccccc4[nH]3)CC2)cc1,0.3,0.32,68*,0.5,48
CN(C(=S)NC(=O)c1ccccc1Br)C1CCCCC1,0.9,1.2,11,0.8,24
Cc1onc(-c2ccccc2Cl)c1C(=O)Nc1ccc(S(=O)(=O)NCC2CCCO2)cc1 (stereo not drawn),0.3,-0.49,67*,0.7,29
O=C(COC(=O)c1ccccn1)c1ccc(Br)cc1,0.9,-0.24,13,0.4,57*
CC(=O)Nc1ccc(OCC(=O)c2cc(C)ccc2C)cc1,1.2,-0.32,-15,0.7,33
O=C(O)Cc1sc(-c2ccc(Cl)cc2)nc1-c1ccccc1,0.5,-0.27,48,1,-5
CC1(C)N=C(/C=N/O)CN1O,1.1,0.8,-14,1.1,-14
O=C(COc1ccccc1)NCCc1cn2ccsc2n1,0.6,0.15,44,0.2,84*
CCOC(=O)c1c2ccc(OCC(=O)N/N=C/c3ccccc3C(F)(F)F)cc2n2ccccc12,0.4,-0.49,59*,0.8,16
Cc1ccc(CNC(=O)CN(C)S(=O)(=O)c2cccc3cccnc23)cc1,0.6,-0.06,42,0.1,88*
CCCCc1c(O)nc(SCC(=O)N2CCOCC2)[nH]c1=O,1.1,0.36,-7,1.1,-12
Cc1cc(C)n(-c2ccc(-n3ccnc3)nn2)n1,0.6,0.021,40,0,99*
CC1(C)CC(=O)c2c(n(-c3cccc4ccccc34)ccc2=O)C1,0.9,-0.0026,11,0.9,9
COc1cc(NC(=O)C2CCCC2)c(OC)cc1Cl,0.9,-0.51,9,0.4,65*
CCOC(=O)c1cccc(NC(=O)CSc2nnc(C)n2Cc2ccccc2)c1,0.1,-0.37,91*,0.1,87*
O=C(O)c1ccc(NC(CSCc2cccc(F)c2)C(=O)O)c([N+](=O)[O-])c1 (stereo not drawn),0.4,0.71,62*,1.2,-15
O=S(=O)(NC1CCCC1)c1cccc(S(=O)(=O)N2CCC(n3nnc4ccccc43)CC2)c1,0.3,nt,72*,0.3,75*
COC(=O)CCN(C(=O)c1ccc2c(c1)OCO2)c1ccccn1,0.9,0.36,9,0.1,94*
COc1ccc(NC(=O)NCc2cccnc2)cc1OC,0.6,1.1,37,0.7,32
COC(=O)c1cc(O)c(OCc2ccccc2)c(O)c1,0.1,-0.034,91*,0.1,95*
SMILES,CYP2C9 activ,Cav3 T inh,CYP2C9 inhib,CYP2C19 activ,CYP2C19 inhib
COc1ccc(CCNC(=O)C2CCN(S(=O)(=O)N3CC(C)CC(C)C3)CC2)cc1OC (stereo not drawn),0.9,0.011,14,1,-1
COc1ccc(N2C(=O)CC2(/C=C/c2ccccc2OC)C(=O)NC2CCCC2)cc1 (stereo not drawn),nt,-5.4*,nt,nt,nt
Clc1ccccc1Cn1nnc2c(NCC3CC3)ncnc21,3.4*,-0.85,-239,0.5,51*
Cc1ccc(NS(=O)(=O)c2ccc(OCC(=O)NCc3ccco3)cc2)cc1,0.1,nt,85*,0.3,75*
O=C(C1CCC1)N1CCc2cc(S(=O)(=O)Nc3ccc4c(c3)OCCO4)ccc21,1,0.91,0,1,2
Cc1ccc(C2C3=C(CC(C)(C)CC3=O)N(CCN3CCOCC3)C3=C2C(=O)CC(C)(C)C3)cc1,1.1,0.79,-6,1.1,-10

# Screening results from PubChem.
